# Source: PubChem
# Compounds with a hit are over-represented: about 31% of the library has one in this group of screens.
# CYP2C9 inh: blocks human cytochrome P450 2C9; P11712; CYP2C9 Supersomes, luciferin-H conversion, luminescence; inhibition, % at 5 µM; 96,000 compounds, 20% hits;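 active = blocking of liver enzyme CYP2C9 beyond about 50% at 5 µM, limit read from the data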
# Target sequence (P11712 whole entry, looked up): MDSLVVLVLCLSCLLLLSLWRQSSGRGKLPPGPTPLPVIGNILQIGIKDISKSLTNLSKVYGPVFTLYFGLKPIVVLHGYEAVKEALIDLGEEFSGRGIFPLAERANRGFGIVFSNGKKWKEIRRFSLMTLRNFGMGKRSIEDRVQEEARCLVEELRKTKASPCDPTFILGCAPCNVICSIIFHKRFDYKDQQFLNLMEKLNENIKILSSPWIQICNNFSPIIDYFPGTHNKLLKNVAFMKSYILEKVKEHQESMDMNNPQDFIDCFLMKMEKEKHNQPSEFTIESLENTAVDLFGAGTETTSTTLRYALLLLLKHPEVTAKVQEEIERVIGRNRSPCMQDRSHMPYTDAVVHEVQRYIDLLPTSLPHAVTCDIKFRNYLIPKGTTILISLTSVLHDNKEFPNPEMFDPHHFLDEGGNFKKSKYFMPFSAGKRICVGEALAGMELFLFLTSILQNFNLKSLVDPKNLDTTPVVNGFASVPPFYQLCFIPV
# CYP2C19 inh: blocks human cytochrome P450 2C19. P33261. CYP2C19 Supersomes, luciferin-H EGE luminescence, 30 min. inhibition, % at 5 µM. 96,000 compounds, 21% hits. AID 778;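 active = CYP2C19 inhibition above a set limit at 5 µM in the primary screen, cut at about 50% in these data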;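 note: plate controls were negative control wells for no effect and 2.5 mM tranylcypromine positive control for full effect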
# PLAP activator: human PLAP activation | 96,000 compounds, 1.2% hits | activation fold at 20 µM | purified PLAP enzyme, luminescent substrate read-out; hits give high values | AID 696; in the data active = activation fold above about 2
# CYP2C19 act: activators of human cytochrome P450 2C19; P33261; recombinant CYP2C19, luciferin-H EGE luminescence; hits give high values; 0 = fully inhibited enzyme, 1 = untreated enzyme; activation factor at 5 µM; 96,000 tested, under 10 active; AID 1025;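 active = activation factor of at least 2 at 5 µM in the primary screen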;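 note: 0 = wells with 2.5 mM tranylcypromine and 1 = vehicle-only wells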
# CYP2C9 act: increases human cytochrome P450 2C9 activity. activation factor at 5 µM. P11712. 96,000 compounds, 1.4% hits. recombinant CYP2C9, luciferin-H conversion, luminescence; hits give high values; factor 1 = untreated enzyme, 0 = blocked;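 active = activation factor of 2 or more for CYP2C9 at a 5 µM dose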;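 note: 0 = sulfaphenazole-blocked wells and 1 = vehicle-only wells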
# The depositor's hits bear a star; · = not tested or not shown.
SMILES,CYP2C9 inh,CYP2C19 inh,PLAP activator,CYP2C19 act,CYP2C9 act
CC(=Nc1ccc(C)c(C)c1)C1=C(O)CCC1=O,34.4,54.0*,1,0.5,0.7
CCc1ccc2[nH]c(=O)c(C(c3nnnn3CCOC)N3CCN(c4ccccc4F)CC3)cc2c1 (configuration not stated),17.3,53.8*,1.6,0.5,0.8
O=C(COc1ccc(S(=O)(=O)NC2CCCCC2)cc1)Nc1ccc2c(c1)OCCO2,80.3*,44.3,1.3,0.6,0.2
O=C(c1ccc2snnc2c1)N1CCN(c2ccccn2)CC1,8.8,71.2*,0.8,0.3,0.9
CC(OC(=O)c1ccc2ccccc2n1)C(=O)Nc1ccc(N2CCOCC2)cc1 (configuration not stated),12.9,4.5,0.8,1,0.9
COc1ccccc1-n1c(SCC(=O)N2CCOCC2)nc(O)c(Cc2ccccc2)c1=O,-18.0,-17.5,1.2,1.2,1.2
CCOc1ccc(/C(O)=C2/C(=O)C(=O)N(CCCn3ccnc3)C2c2cccs2)cc1Cl (configuration not stated),70.2*,19.2,1.6,0.8,0.3
CCC(=O)Nc1cc(Cl)ccc1N1CCN(C(=O)CC)CC1,30.1,30.1,1.1,0.7,0.7
CCCS(=O)(=O)N1CCCC(c2nc(-c3ccc(OC)cc3)no2)C1 (configuration not stated),82.1*,33.8,0.9,0.7,0.2
O=S(=O)(c1ccc(-n2cnnn2)cc1)N(C1CCCCC1)C1CCCCC1,-4.4,-3.3,0.9,1,1
C=C(C)Cn1c(-c2ccc(OC)cc2)nc2ccccc21,96.5*,90.1*,1.5,0.1,0
CSc1nnc2c3c4c(sc3nc(-n3nc(C)cc3C)n12)COC(C)(C)C4,47.0,12.0,1.4,0.9,0.5
Cc1ccc(-n2nnnc2SCC(=O)N2CCc3ccccc3C2)c(C)c1,-100.0,0.8,0.9,1,2*
Cc1c(C(=O)NCC2COc3ccccc3O2)oc2ccc(S(=O)(=O)N3CC(C)CC(C)C3)cc12 (configuration not stated),42.7,15.2,1.9,0.8,0.6
COc1ccc(-c2ocnc2C(=O)Nc2ccccc2N2CCCCC2)cc1,57.3*,32.9,0.9,0.7,0.4
COC(=O)Cc1cn(-c2ncc(C(F)(F)F)cc2Cl)c2ccccc12,70.6*,74.1*,1.4,0.3,0.3
Cc1csc(NC(=O)CSc2nc3sc(C)c(C)c3c(=O)[nH]2)n1,86.3*,11.5,1.4,0.9,0.1
O=C1OC(NC(=O)c2ccccc2)C(n2cc(CO)nn2)=C1Cl (configuration not stated),66.3*,13.0,1.1,0.9,0.3
CSCc1cc(N(C)C)nc(SCc2ccc(Cl)c(Cl)c2)n1,71.3*,71.6*,1,0.3,0.3
CCc1c(C)nc2cc(-c3ccc(OC)c(OC)c3)nn2c1N1CCCC1,27.4,24.6,1.2,0.8,0.7
S=C(c1ccc(-c2ccccc2Cl)o1)N1CCOCC1,-54.9,44.3,1,0.6,1.5
O=C(Cn1cc(C(=O)COc2ccccc2)c2ccccc21)NCc1ccco1,78.0*,38.8,1,0.6,0.2
Cc1nn(Cc2c(Cl)cccc2Cl)c(C)c1NC(=O)c1cnn2c(C(F)F)cc(-c3ccccc3)nc12,63.4*,26.9,1.1,0.7,0.4
COc1ccc(-n2nc(C(=O)N3CCN(c4ccc(F)cc4)CC3)c3ccccc3c2=O)c(OC)c1,56.2*,44.6,1.5,0.6,0.4
Cc1[nH]c(=O)[nH]c(=O)c1S(=O)(=O)N1CCCC1,6.3,10.5,0.8,0.9,0.9
SMILES,CYP2C9 inh,CYP2C19 inh,PLAP activator,CYP2C19 act,CYP2C9 act
CCCCCCNS(=O)(=O)c1ccc(Cl)s1,85.9*,98.2*,0.5,0,0.1
CCC1CCCCN1C(=O)Cn1c(C(=O)OC)cc2sc(Cl)cc21 (configuration not stated),6.7,31.3,0.9,0.7,0.9
CC(OC(=O)c1cccc(NS(C)(=O)=O)c1)C(=O)Nc1ccc(N2CCOCC2)cc1 (configuration not stated),-10.6,-3.0,1.1,1,1.1
Cc1cc(C(=O)Nc2ccccc2)c(C)o1,20.3,61.0*,0.8,0.4,0.8
COc1ccc(-c2oc(/N=C/N3CCOCC3)c(C#N)c2-c2ccc(OC)cc2)cc1,89.5*,63.7*,1.6,0.4,0.1
COc1ccc(-c2cc(C(=O)N/N=C/c3ccc4c(c3)OCO4)c3ccccc3n2)c(OC)c1,88.3*,66.4*,1,0.3,0.1
CCCC1=C(C(=O)OCC)C(c2cc(Cl)cc(OC)c2OCc2ccccc2)NC(=O)N1 (configuration not stated),64.5*,50.4*,1,0.5,0.4
CCOC(=O)c1ccc(NC(=O)c2cc(S(=O)(=O)N3CCOCC3)ccc2O)cc1,42.5,-7.8,1.3,1.1,0.6
CC12CC3CC(C)(C1)CC(CN)(C3)C2,14.5,-3.7,0.8,1,0.9
COC(=O)c1cccc2c1-c1ccccc1/C2=N/O,84.5*,58.8*,1.4,0.4,0.2
CCOC(=O)Cn1cc(C=O)c2ccccc21,-13.0,-2.0,0.9,1,1.1
COc1cc2c(cc1OC)CN(Cc1cc(=O)n3cc(C)ccc3n1)CC2,28.4,4.9,1.1,1,0.7
CC1=C(C(=O)N2CCc3ccccc32)C2(CCC(C)CC2)OC1=O (configuration not stated),30.1,30.4,1.1,0.7,0.7
O=C(O)c1ccnc(C(=O)O)c1,-8.8,-11.7,1.2,1.1,1.1
CC(NC(=O)NC1CCCCC1)C(c1cccs1)N1CCN(Cc2ccccc2)CC1 (configuration not stated),54.5*,38.9,·,0.6,0.5
CCCc1cc(=O)[nH]c(/N=C(/NC(=O)C(C)N2C(=O)c3ccccc3C2=O)Nc2ccccc2)n1 (configuration not stated),62.0*,0.7,0.9,1,0.4
Cc1cc(-c2ccccc2)nc(N(C)NC(=O)c2ccc(Cl)cc2)c1S(C)(=O)=O,40.5,2.0,1.1,1,0.6
CCOC(Cn1c(-c2ccc(OC)cc2)nc2ccccc21)OCC,85.8*,49.8,1.7,0.5,0.1
CC1=C(C(=O)N2CCOCC2)C(c2ccccc2F)C2=C(CCCC2=O)N1 (configuration not stated),-4.4,9.5,0.9,0.9,1
CC(=O)c1ccc(NC(=O)CSCCO)cc1,-3.2,-2.5,0.9,1,1
COc1ccc(C2CC(=O)C3=C(C2)Nc2ncnn2C3c2ccccc2)cc1 (configuration not stated),37.0,41.4,1,0.6,0.6
COc1ccc(/C=N/n2c(SC)nnc(C(C)(C)C)c2=O)cc1OC,56.8*,71.1*,1.6,0.3,0.4
CCOC(=O)Cc1csc(NC(=O)c2ccc(Cl)nc2)n1,18.1,16.7,1,0.8,0.8
Cc1ccccc1NC(=O)CN1CCC(NC(=O)Nc2ccccc2)CC1,26.6,29.6,0.9,0.7,0.7
COc1ccc(S(=O)(=O)N2CCOCC2)cc1Cl,-234.2,58.9*,1,0.4,3.3*
CCOC(=O)C1=C(N)N(c2ccccc2Oc2ccccc2)C(=O)C1,64.8*,78.4*,1.6,0.2,0.4
O=C1c2ccc3c4c(ccc(c24)C(=O)N1NC(=O)C(F)(F)F)CC3,18.1,43.1,0.9,0.6,0.8
O=C(Nc1nc2ccccc2[nH]1)C12CC3CC(CC(C3)C1)C2,-17.9,-22.7,0.8,1.2,1.2
